In the library only some 3.1% were active in any assay of this set; here they are far more common.
PTAP TSG101 blk = blocks PTAP/TSG101 interaction to inhibit HIV-1 budding; Fluorescence polarization, FITC-PTAP peptide / Tsg101 binding; Potency, µM (series often up to 115 µM), for inactives: top-dose activity change, negative = inhibition, usual class: inhibitors; 340,000 tested, under 10 active; AID 493005; active = well fitted inhibition curve with a large enough effect in the main read-out, with a control signal flat, not every such curve was filed as active; inconclusive = small, poorly fitted or top-dose-only effect, or effect the other way, or a change in a side signal; inactive = no such curve, though single readings can be large or run the other way; note: potency is the fitted concentration of half-maximal effect; % of control where 0% means no effect
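FP read-out: FITC-PTAP peptide, 50 nM final, binding Tsg101 binding domain, 10 uM final; 20 min, r.t.; 10 mM HEPES pH 7.5, 0.15 M NaCl, 0.01% Tween 20, 3 mM EDTA, 0.1 mM TCEP.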
TSHR antag = human thyrotropin receptor antagonism. actives 0.2% (n = 330,000). activity change, negative = inhibition, % at 11.5 µM. AID 504810. TSHR-expressing cells, TSH-stimulated cAMP HTRF, 2 h; active compounds read low;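 active = activity change below a set negative limit, meaning inhibition stronger than a set level, cut at about -70% in these data; inconclusive = activity change between two set negative limits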; note: % is set by controls: 0 for no effect and ±100 for the full control effect
Target sequence (P16473 whole entry, looked up): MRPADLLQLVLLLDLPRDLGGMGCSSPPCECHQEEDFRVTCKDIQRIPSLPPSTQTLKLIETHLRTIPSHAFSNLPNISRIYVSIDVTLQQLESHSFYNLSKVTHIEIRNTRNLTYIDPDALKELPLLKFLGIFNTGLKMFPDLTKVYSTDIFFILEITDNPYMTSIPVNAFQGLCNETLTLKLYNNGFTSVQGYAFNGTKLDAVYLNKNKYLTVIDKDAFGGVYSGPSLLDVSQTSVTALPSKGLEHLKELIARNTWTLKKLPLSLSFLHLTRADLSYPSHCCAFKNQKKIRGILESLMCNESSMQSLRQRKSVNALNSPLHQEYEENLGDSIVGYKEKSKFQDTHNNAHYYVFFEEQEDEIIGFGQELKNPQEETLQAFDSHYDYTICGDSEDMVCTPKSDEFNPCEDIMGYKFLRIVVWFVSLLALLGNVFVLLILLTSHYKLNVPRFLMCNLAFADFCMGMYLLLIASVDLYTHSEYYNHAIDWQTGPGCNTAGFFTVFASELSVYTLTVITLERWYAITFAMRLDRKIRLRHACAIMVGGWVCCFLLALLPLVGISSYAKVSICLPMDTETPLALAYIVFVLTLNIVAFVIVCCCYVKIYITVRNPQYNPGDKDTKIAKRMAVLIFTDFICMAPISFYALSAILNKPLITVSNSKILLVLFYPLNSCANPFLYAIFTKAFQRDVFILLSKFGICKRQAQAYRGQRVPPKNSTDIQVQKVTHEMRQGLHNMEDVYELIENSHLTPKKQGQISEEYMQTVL
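TSHR-expressing cells, 200/well, pre-treated with compound, then stimulated with EC80 TSH (4nM final) for 2 hours at 37 deg C. cAMP measured by competitive HTRF: anti-cAMP cryptate antibody in lysis buffer plus cAMP-d2, read after 30 minutes at room temperature.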
uPA surface inh = cell surface uPA generation inhibition | cell surface uPA generation assay, qHTS | Potency, µM (highest dose often 38.3 µM), for inactives: top-dose activity change, negative = inhibition, actives largely listed as inhibitors | actives 0.31% (n = 330,000) | AID 540303; active = well fitted inhibition curve with a large enough effect; inconclusive = small, poorly fitted or top-dose-only effect; inactive = no such curve, though single readings can be large or run the other way; tested in mouse RAW 264.7 cells; note: potency is the fitted concentration of half-maximal effect; % is set by controls: 0 for no effect and ±100 for the full control effect; nearly all actives have a fitted effect of over 55% in size
PLK1 PBD block = inhibitors of human PLK1 polo-box domain binding; Plk1 PBD binding of FITC phosphopeptide, fluorescence polarization; P53350; actives 2.8% (n = 360,000); AID 720504; Potency, µM, for inactives: max response, negative = inhibition, hits mostly inhibitors; note: potency is the fitted concentration of half-maximal effect; series mostly up to about 57 µM; % is set by controls: 0 for no effect and ±100 for the full control effect; nearly all actives have a fitted effect of over 65% in size
VDR inh = inhibitors of human vitamin D receptor. actives 0.93% (n = 400,000). VDR-SRC2-3 peptide fluorescence polarization, 2 h. Potency, µM, for inactives: max response, negative = inhibition, most hits filed as inhibitors; note: potency is the fitted concentration of half-maximal effect; % is set by controls: 0 for no effect and ±100 for the full control effect
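Two reagent solutions held at 4 deg C in the dark were dispensed, compounds pinned at 23 nl, and the mixture incubated 2 h at room temperature. Read-out: fluorescence polarization of VDR–SRC2-3 peptide binding.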
Starred values were filed as active, the others as inactive; ? = inconclusive; . = no result given. Unless noted, calls come from the whole dose curve; as a rule, active = well fitted curve in the direction sought with a large enough effect; inconclusive = small, poorly fitted or top-dose-only effect, or another doubt; inactive = no such curve, though single readings can be large; an effect the other way counts as inactive or inconclusive.

SMILES | PTAP TSG101 blk | TSHR antag | uPA surface inh | PLK1 PBD block | VDR inh
CCSc1n[nH]c2nc3c(c(=O)n12)C1(CCCC1)Cc1ccccc1-3 | -3.7% | -19.3 | -8.5% | 21.2µM* | -2.1%
O=C(O)COc1ccccc1/C=C1\SC(=S)N(/N=C/c2ccccc2O)C1=O | -1.9% | 4.2 | 7.2% | 21.2µM* | ?
Cc1coc(C)c1C(=O)CC1(O)C(=O)N(Cc2ccccc2)c2ccccc21 (stereo not drawn) | -2.5% | . | -2.2% | 26.7µM* | -23.0%
CC(=O)c1c(C)[nH]c(C(=O)OCC(=O)Nc2cc(Cl)ccc2[N+](=O)[O-])c1C | 3.0% | -76.6* | ? | 1.8% | 2.5%
CCc1cc(=O)oc2cc(OCC(=O)NCc3ccccn3)ccc12 | -6.0% | -4.5 | -4.3% | 26.7µM* | ?
CC(=O)c1cccc(NC(=O)c2ccc3c(c2)OCO3)c1 | -1.8% | 4.3 | -3.3% | 23.8µM* | 79.4µM*
Cc1cc(C)c2nc(-c3ccccn3)cc(C(=O)Nc3ccc(S(=O)(=O)Nc4cc(C)on4)cc3)c2c1 | -5.1% | 17.7 | . | 21.2µM* | ?
COc1ccc(NS(=O)(=O)c2ccc(N3CCCC3)c(NC(=S)Nc3ccc(SC(F)F)cc3)c2)cc1 | 1.9% | 9.6 | 1.2% | 4.74µM* | ?
O=C(CSCc1cnn(-c2ccccc2)c1-n1cccc1)Nc1ccc(F)cc1F | . | . | . | . | 2.9%
Cc1onc(-c2ccccc2)c1C(=O)NC(=S)Nc1sc2c(c1C#N)CCC(C)C2 (stereo not drawn) | 2.6% | 4.8 | 2.7% | 9.47µM* | ?
Cc1cc(-c2nnc(SCC(=O)Nc3ccccc3C(F)(F)F)n2N)n[nH]1 | -2.4% | -1.6 | -2.7% | 5.97µM* | ?
COc1ccc(C2NC(=S)N3C(c4ccc(OC)cc4)NC(=S)N23)cc1 (stereo not drawn) | -0.6% | -3.5 | -7.7% | 8.44µM* | -12.9%
COc1cccc(-c2nc(CS(=O)(=O)CC(=O)N3CCN(c4ccccc4)CC3)c(C)o2)c1 | . | . | . | . | -16.2%
CCOc1ccc(C2C=C(c3ccc(C)cc3)Nc3nnnn32)cc1 (stereo not drawn) | -0.5% | -8.7 | 2.2% | 26.7µM* | 0.0%
CCOc1ccc(-c2n[nH]c3c2C(c2cccs2)N(c2ccc(Br)cc2)C3=O)cc1 (stereo not drawn) | . | . | . | . | -4.3%
COc1ccc(CCN2C(=O)N(c3ccc(C)cc3)C(=O)C2CC(=O)Nc2ccc(OC)cc2)cc1 (stereo not drawn) | . | . | . | . | 15.6%
Fc1cccc(CSc2nc3ccncc3[nH]2)c1 | -2.0% | -0.5 | ? | -15.3% | ?
Cc1cc(=O)oc2cc(OCC(=O)N3CCOCC3)ccc12 | -0.4% | -0.7 | 4.1% | 26.7µM* | -15.4%
Cc1cccc(N2CCN(C(=O)c3cn(C4CCCCC4)c(=O)c4c3c3ccccc3n4C)CC2)c1C | . | . | . | . | 1.6%
O[C@@H]1COC2[C@@H](O)CO[C@@H]21 (stereo partly drawn) | . | . | . | . | -9.7%
Cc1cc(C)c(C)c(S(=O)(=O)N2CCN(C(=O)C3CSC4(C)CCC(=O)N34)CC2)c1C (stereo not drawn) | -4.1% | -3.3 | 4.9% | -8.8% | -20.6%
CCCCCCCC/C=C\C/C=C\C=C\C(O)CCCC(=O)O (stereo not drawn) | . | . | . | . | 1.7%
N#C/C(=C\c1cccc([N+](=O)[O-])c1)C(=O)NCc1ccc(Cl)cc1 | -0.7% | -9.5 | -2.5% | ? | 39.8µM*
COc1ccc(SCCc2ccncc2)cc1 | -1.9% | -3.6 | -0.6% | -26.9% | -7.9%
Cn1c(SCC(=O)N2c3ccccc3Sc3ccccc32)nnc1-c1ccco1 | 0.6% | -22.6 | 6.8% | -4.7% | 22.5%
SMILES | PTAP TSG101 blk | TSHR antag | uPA surface inh | PLK1 PBD block | VDR inh
CC(=O)Oc1c(C)c(=O)n(C)c2ccccc12 | -0.3% | -2.5 | 13.1% | -10.6% | -12.1%
Cn1c(N2CCN(C(=O)Nc3ccc(C(F)(F)F)cc3)CC2)nc2ccccc21 | -9.5% | -13.9 | -5.7% | 10.6µM* | ?
C[C@H]1C=CC(=O)O[C@H]1c1ccccc1 | 0.8% | . | 2.51µM* | -3.7% | -1.4%
CCCOc1ccc(N/C=C/C(=O)c2ccc(OC)c(OC)c2)cc1 | 4.4% | 4.8 | -7.6% | 21.2µM* | ?
CCc1ccc([C@@H]2CC=C(C(=O)O)[C@H](c3ccc(C(C)(C)C)cc3)N2S(=O)(=O)c2ccc(C)cc2)cc1 | -13.6% | -23.2 | ? | 23.8µM* | -24.1%
Oc1ccccc1N=Cc1c(O)ccc2ccccc12 | ? | 6.7 | -12.4% | 37.2% | -15.9%
O=[N+]([O-])c1ccc(-c2nnc3n2CCCCC3)cc1 | -3.9% | 6.2 | 1.6% | -2.5% | 16.3%
CCOC(=O)c1cccc(NC(=O)CCc2nnc3ccc(N4CCCCC4)nn23)c1 | -5.7% | -9.6 | -6.5% | -18.0% | -3.3%
Cc1cc(C(=O)CCl)c(C)n1-c1ccon1 | 1.4% | -0.1 | -10.5% | 26.7µM* | 2.1%
O=C(COC(=O)CCSc1ccccc1)Nc1ccccc1Br | 0.3% | . | -13.9% | ? | 3.9%
COc1ccc(OC)c(NC(=O)CSc2nnc(CNC(=O)c3ccco3)o2)c1 | -7.0% | 7.3 | 2.4% | 29.9µM* | 3.6%
Cc1ccc(-n2nnc(-c3nccs3)n2)cc1 | . | -0.1 | 2.24µM* | 3.9% | -5.5%
COc1ccc(CCNC(=O)C(=O)NCC(c2ccco2)S(=O)(=O)c2cccs2)cc1 (stereo not drawn) | . | . | . | . | 12.2%
COCCNC(=O)c1ccccc1N(Cc1ccccc1)S(=O)(=O)c1ccccc1 | -10.8% | . | 3.9% | -10.2% | -16.9%
C/C(=N\Nc1nc(C)cc(-c2ccccc2)n1)c1ccc(O)cc1 | -1.8% | -1.0 | 10µM* | 1.2% | -8.0%
Cc1c(/C=C(\CC(=O)O)c2nc3ccccc3s2)cc(C#N)n1C | -4.2% | -0.9 | 1.2% | 26.7µM* | ?
O=C1/C(=C/c2ccccc2)CCC1C1CCCC1 (stereo not drawn) | -1.4% | -7.4 | 2.0% | -17.6% | 2.5%
COc1ccccc1NS(=O)(=O)c1cc(NC(=O)c2ccncc2)ccc1N1CCOCC1 | 0.3% | 6.0 | 3.6% | 13.4µM* | -28.3%
COC(=O)c1sc(-c2ccc(Cl)cc2)cc1NC(=O)/C=C/C(=O)O | -7.9% | -48.9 | -10.9% | -11.8% | 31.6µM*
CC(=O)Nc1ccc(S(=O)(=O)Oc2cccc(/C=C3\SC(N)=NC3=O)c2)cc1 | -1.4% | 5.9 | 2.0% | 4.23µM* | 35.5µM*
COc1ccc(NC(=S)NCC2CCCO2)c(C)c1 (stereo not drawn) | -1.1% | -1.1 | -1.7% | -10.3% | -21.4%
Cc1cccc(C)c1N1C(=O)[C@@H]2C(c3ccccc3Cl)=NO[C@@H]2C1=O | 0.0% | -10.5 | -1.8% | -7.6% | 0.5%
CCc1ccc(NC(=S)N(Cc2ccc(Cl)cc2)Cc2ccc(C(=O)O)cc2)cc1 | -7.1% | 25.3 | 0.0% | 23.8µM* | -24.0%
COc1ccc(OCC(=O)N2CCN(c3cccc(Cl)c3)CC2)cc1 | -4.8% | -2.3 | -0.6% | -2.0% | 0.9%
Cc1ccccc1NC(=O)N1CCN(S(=O)(=O)c2ccccc2)CC1 | 2.5% | 0.0 | 1.6% | 16.8µM* | -20.4%
Cc1cc(C)cc(NC(=S)N(Cc2ccc(Cl)cc2)Cc2ccc(C(=O)O)cc2)c1 | -1.2% | 3.0 | 1.8% | -7.6% | -19.6%
O=C(NCc1ccc2c(c1)OCO2)c1nc(S(=O)(=O)Cc2ccccc2F)ncc1Cl | 1.1% | -44.3 | ? | 13.4µM* | -11.0%

High-throughput results deposited in PubChem BioAssay by National Center for Advancing Translational Sciences (NCATS).
